# Reference: PubChem BioAssay
# Potency and affinity values are given separately. Active and inactive are the calls of the source.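 The calls were made as follows, unless noted: active = fitted half-maximal concentration within the tested dose range, moderate curve steepness, a statistically real signal drop, and little compound fluorescence or tag-binding interference; inactive = the rest.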
# Target: Cell division control protein 42 homolog (Homo sapiens) (UniProt P60953)
# Experiment: activated mutant Cdc42 GTP-binding inhibitors, dose response, biochemical, multiplex bead flow cytometry, Bodipy-FL-GTP (AID 1333)
# Settings: bead-based flow cytometry; series mostly up to 100 µM
# Sequence of Cell division control protein 42 homolog (Homo sapiens) (P60953 whole entry, looked up): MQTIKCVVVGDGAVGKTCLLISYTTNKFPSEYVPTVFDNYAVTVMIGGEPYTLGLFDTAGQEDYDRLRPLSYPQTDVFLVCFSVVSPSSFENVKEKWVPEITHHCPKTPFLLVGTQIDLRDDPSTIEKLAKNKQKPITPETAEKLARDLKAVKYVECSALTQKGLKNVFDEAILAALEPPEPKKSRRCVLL
row,SMILES,outcome
1,CCCN(N=Nc1cccc([N+](=O)[O-])c1)c1cccc([N+](=O)[O-])c1,inactive
2,S=C(NCCc1ccccc1)NC1CC1,inactive
3,Cc1nn2c(-c3cccc(NC(=O)c4ccco4)c3)nnc2c2ccccc12,inactive
4,Cc1cc(C(=O)NC(=S)Nc2cccc(C(=O)O)c2C)ccc1[N+](=O)[O-],inactive
5,O=C(O)c1cccc(NCc2ccccc2)c1,inactive
6,COc1ccc(N=C2S/C(=C\c3ccc(N4CCOCC4)o3)C(=O)N2CCc2c[nH]c3ccccc23)cc1,inactive
7,C/C(=N\NC(=O)CC1N=C(Cc2ccccc2)NNC1=O)c1ccc(Cl)cc1Cl (stereo not given),inactive
8,Nc1[nH]n2c(=O)c3c(nc2c1N=Nc1ccc(Cl)cc1)CCCC3,inactive
9,Cc1cc2nc3c(=O)[nH]c(=O)[nH]c3nc2c([N+](=O)[O-])c1N,inactive
10,COC(=O)c1ccc(COc2ccccc2/C=N/Nc2cccc(C(=O)O)c2)cc1,inactive
11,Cc1ccc(CNCc2c(C)[nH]c(C)c2C(=O)O)cc1,inactive
12,COCCNc1nnnc2c1sc1nc(N3CCOCC3)c3c(c12)CCCC3,inactive
13,CC(C)Nc1nnc(SCC(=O)Nc2ccc3c(c2)C(=O)c2ccccc2C3=O)s1,inactive
14,O=C(Cn1cnc2cc([N+](=O)[O-])ccc2c1=O)NCCc1ccc(Cl)cc1,inactive
15,CCOc1cc(/C=C2/NC(=O)NC2=O)cc([N+](=O)[O-])c1O,inactive
16,Cc1ccc(N=Nc2c(N)[nH]n3c(=O)cc(-c4ccccc4)nc23)cc1,inactive
17,C=CCN1C(=O)/C(=C/c2ccc(N(C)C)cc2)S/C1=N\c1nnc(CC)s1,inactive
18,O=[N+]([O-])c1cc(Cc2ccccc2)cc(C=Nc2ccc(N3CCOCC3)cc2)c1O,inactive
19,COc1ccc(CNC(=O)C2CC(=O)N(c3ccc(OCC(=O)N4C(C)CCCC4C)cc3)C2)cc1 (stereo not given),inactive
20,O=C(O)c1cccnc1SCc1ccc([N+](=O)[O-])cc1,inactive

row,SMILES,outcome
1,O=C(Nc1ccccc1F)c1ccccc1-c1ccccc1,inactive
2,Cc1nn2c(N)csc2nc1=O,inactive
3,O=[N+]([O-])c1ccc(/C=C/C2=NN(c3ccccc3)C(c3ccco3)C2)cc1 (stereo not given),inactive
4,COc1cc(/C=N/Nc2ncnc3sc4c(c23)CCC4)ccc1O,inactive
5,COc1ccc(/C=C2/N=C(SCC(=O)Nc3cc(C)on3)N(c3ccccc3)C2=O)cc1,inactive
6,Cn1nc([N+](=O)[O-])c(C(C#N)c2ccccn2)c(Cl)c1=O (stereo not given),inactive
7,Cc1ccc(C(C)C)c(OCCn2cc(C(=O)O)c3ccccc32)c1,inactive
8,COc1cc(N2CCCC2)c(OC)cc1/C=C(/C#N)c1cccc(Br)c1,inactive
9,COc1cc(CCNc2ccc3nnc(-c4ccccc4)n3n2)cc(OC)c1OC,inactive
10,Oc1ccc(C2=Nn3c(nnc3-c3ccco3)SC2)cc1O,inactive
11,Nc1[nH]c(=S)nc2nc(-c3ccccc3)c(-c3ccccc3)nc12,inactive
12,COc1ccc(CNc2ccccc2C(=O)O)cc1,inactive
13,CCOc1ccc(-n2nc3c(=S)[nH]nc(C)c3c2C)cc1,inactive
14,CCOc1ccc2nc(SCc3ccc(CC(=O)O)cc3)c(C#N)cc2c1,inactive
15,COc1ccccc1OCCn1cc(C(=O)O)c2c(C)cccc21,inactive
16,Cc1[nH]c2ccccc2c1C(=O)CNc1nccs1,inactive
17,CCOc1cc(/C=C2\SC(=O)N=C2N)ccc1O,inactive
18,NC(=O)c1cc2nc(-c3ccco3)cc(C(F)(F)F)n2n1,inactive
19,O=C(C1CCCO1)N1CCN(C(=S)Nc2ccccc2C(F)(F)F)CC1 (stereo not given),inactive
20,CCCCNc1nc(=S)[nH]c2cc(OC)c(OC)cc12,inactive

# Target: Cell division control protein 42 homolog (Homo sapiens) (UniProt P60953)
# Experiment: wildtype Cdc42 GTP-binding inhibitors, dose response, biochemical, multiplex bead flow cytometry, Bodipy-FL-GTP (AID 1334;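 active = fitted half-maximal concentration within the tested range, moderate curve steepness, significant signal drop, and little compound fluorescence or bead-linkage interference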)
# Settings: bead-based flow cytometry, Bodipy-FL-GTP binding to GST-Cdc42; at 100 µM (top of the series) unless noted
row,SMILES,"fluorescence, percent of control (lower = inhibition) [%]"
1,CCCN(N=Nc1cccc([N+](=O)[O-])c1)c1cccc([N+](=O)[O-])c1,84.9
2,S=C(NCCc1ccccc1)NC1CC1,36.3
3,Cc1nn2c(-c3cccc(NC(=O)c4ccco4)c3)nnc2c2ccccc12,37.4
4,Cc1cc(C(=O)NC(=S)Nc2cccc(C(=O)O)c2C)ccc1[N+](=O)[O-],37.3
5,O=C(O)c1cccc(NCc2ccccc2)c1,65.9
6,COc1ccc(N=C2S/C(=C\c3ccc(N4CCOCC4)o3)C(=O)N2CCc2c[nH]c3ccccc23)cc1,133
7,C/C(=N\NC(=O)CC1N=C(Cc2ccccc2)NNC1=O)c1ccc(Cl)cc1Cl (stereo not given),90.1
8,Nc1[nH]n2c(=O)c3c(nc2c1N=Nc1ccc(Cl)cc1)CCCC3,61.6
9,Cc1cc2nc3c(=O)[nH]c(=O)[nH]c3nc2c([N+](=O)[O-])c1N,35
10,COC(=O)c1ccc(COc2ccccc2/C=N/Nc2cccc(C(=O)O)c2)cc1,52.1
11,Cc1ccc(CNCc2c(C)[nH]c(C)c2C(=O)O)cc1,64.4
12,COCCNc1nnnc2c1sc1nc(N3CCOCC3)c3c(c12)CCCC3,29.6
13,CC(C)Nc1nnc(SCC(=O)Nc2ccc3c(c2)C(=O)c2ccccc2C3=O)s1,43.2
14,O=C(Cn1cnc2cc([N+](=O)[O-])ccc2c1=O)NCCc1ccc(Cl)cc1,36.8
15,CCOc1cc(/C=C2/NC(=O)NC2=O)cc([N+](=O)[O-])c1O,28.3
16,Cc1ccc(N=Nc2c(N)[nH]n3c(=O)cc(-c4ccccc4)nc23)cc1,64.1
17,C=CCN1C(=O)/C(=C/c2ccc(N(C)C)cc2)S/C1=N\c1nnc(CC)s1,74.8
18,O=[N+]([O-])c1cc(Cc2ccccc2)cc(C=Nc2ccc(N3CCOCC3)cc2)c1O,45.1
19,COc1ccc(CNC(=O)C2CC(=O)N(c3ccc(OCC(=O)N4C(C)CCCC4C)cc3)C2)cc1 (stereo not given),106
20,O=C(O)c1cccnc1SCc1ccc([N+](=O)[O-])cc1,71.2

row,SMILES,"fluorescence, percent of control (lower = inhibition) [%]"
1,O=C(Nc1ccccc1F)c1ccccc1-c1ccccc1,47.5
2,Cc1nn2c(N)csc2nc1=O,56.9
3,O=[N+]([O-])c1ccc(/C=C/C2=NN(c3ccccc3)C(c3ccco3)C2)cc1 (stereo not given),135
4,COc1cc(/C=N/Nc2ncnc3sc4c(c23)CCC4)ccc1O,33.9
5,COc1ccc(/C=C2/N=C(SCC(=O)Nc3cc(C)on3)N(c3ccccc3)C2=O)cc1,41.3
6,Cn1nc([N+](=O)[O-])c(C(C#N)c2ccccn2)c(Cl)c1=O (stereo not given),24
7,Cc1ccc(C(C)C)c(OCCn2cc(C(=O)O)c3ccccc32)c1,66.7
8,COc1cc(N2CCCC2)c(OC)cc1/C=C(/C#N)c1cccc(Br)c1,103
9,COc1cc(CCNc2ccc3nnc(-c4ccccc4)n3n2)cc(OC)c1OC,34.8
10,Oc1ccc(C2=Nn3c(nnc3-c3ccco3)SC2)cc1O,25.1
11,Nc1[nH]c(=S)nc2nc(-c3ccccc3)c(-c3ccccc3)nc12,33.9
12,COc1ccc(CNc2ccccc2C(=O)O)cc1,75.9
13,CCOc1ccc(-n2nc3c(=S)[nH]nc(C)c3c2C)cc1,53.6
14,CCOc1ccc2nc(SCc3ccc(CC(=O)O)cc3)c(C#N)cc2c1,28.4
15,COc1ccccc1OCCn1cc(C(=O)O)c2c(C)cccc21,56.8
16,Cc1[nH]c2ccccc2c1C(=O)CNc1nccs1,50.6
17,CCOc1cc(/C=C2\SC(=O)N=C2N)ccc1O,40.7
18,NC(=O)c1cc2nc(-c3ccco3)cc(C(F)(F)F)n2n1,29.6
19,O=C(C1CCCO1)N1CCN(C(=S)Nc2ccccc2C(F)(F)F)CC1 (stereo not given),53.3
20,CCCCNc1nc(=S)[nH]c2cc(OC)c(OC)cc12,37.9
